Source: PubChem
3T3 cytotox = NIH 3T3 cell cytotoxicity; NIH 3T3 viability, CellTiter-Glo ATP luminescence, 48-72 h; Potency, µM (highest dose often 96.7 µM), without a hit: top-dose activity change, negative = cytotoxicity, hits mostly inhibitors; 94,000 tested, 4.3% active; also: % is scaled to controls: 0 for no effect and ±100 for the full control effect; nearly all actives have a fitted effect of over 55% in size
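Mouse fibroblast NIH 3T3 cells, 400 per well, received compound via pintool and were incubated for 48 or 72 hr prior to CellTiter-Glo ATP luminescence measurement.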
NPR1 antag = blocks ANP-stimulated signaling of human Npr1 receptor; 76,000 tested, 1.6% active; HEK293 hNpr1 GloSensor cGMP, ANP-stimulated luminescence; P16066; Potency, µM (doses to about 46.3 µM), for the others: at the top dose activity change, negative = inhibition, hits mostly inhibitors; calls by dose curve; also: % is scaled to controls: 0 for no effect and ±100 for the full control effect; nearly all actives have a fitted effect of over 60% in size
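Compound pre-incubated 30 min at room temperature on GloSensor-loaded HEK293 cells stably carrying hNpr1 and the pGS-40F cGMP biosensor. Stimulation uses hNppA at 0.1 nM final; luminescence is taken at baseline and 20 min post-agonist.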
GPT2 inhibitor = blocks human glutamate pyruvate transaminase 2; Q8TD30; Recombinant GPT2, coupled pyruvate oxidase/HRP Amplex Red fluorescence; Potency, µM (top dose mostly 57.7 µM), without a hit: top-dose activity change, negative = inhibition, usual class: inhibitors; 100,000 tested, 0.25% active; also: % is scaled to controls: 0 for no effect and ±100 for the full control effect; nearly all actives have a fitted effect of over 60% in size
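Fluorescence read-out: pyruvate from GPT2 turnover coupled to pyruvate oxidase, HRP and Amplex Red (0.2mM ThPP, 0.2U/mL PO and HRP, 50uM Amplex final). Substrates 250uM a-KG, 2mM L-alanine; enzyme 10ng/uL; 30 min RT.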
HEK cytotox = kills HEK 293 cells; HEK 293 viability, ATP luminescence (CellTiter-Glo), 48-72 h; Potency, µM (highest dose often 115 µM), without a hit: at the top dose activity change, negative = cytotoxicity, usual class: inhibitors; 94,000 tested, 6.6% active; also: % is scaled to controls: 0 for no effect and ±100 for the full control effect; nearly all actives have a fitted effect of over 60% in size
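HEK 293 seeded at 250 cells/well receive compound via pintool. After 48 or 72 hr at 37 degree Celsius, 5% CO2 and 95% humidity, CellTiter-Glo is dispensed and luminescence read following 10 min at room temperature.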
FLuc inh-1 = Photinus pyralis luciferase inhibition; 76,000 tested, 2.5% active; P08659; Potency, µM (highest dose often 115 µM), most hits filed as inhibitors; purified P. pyralis luciferase, luminescence, biochemical; also: % is scaled to controls: 0 for no effect and ±100 for the full control effect; nearly all actives have a fitted effect of over 65% in size
Target sequence (P08659 whole entry, looked up): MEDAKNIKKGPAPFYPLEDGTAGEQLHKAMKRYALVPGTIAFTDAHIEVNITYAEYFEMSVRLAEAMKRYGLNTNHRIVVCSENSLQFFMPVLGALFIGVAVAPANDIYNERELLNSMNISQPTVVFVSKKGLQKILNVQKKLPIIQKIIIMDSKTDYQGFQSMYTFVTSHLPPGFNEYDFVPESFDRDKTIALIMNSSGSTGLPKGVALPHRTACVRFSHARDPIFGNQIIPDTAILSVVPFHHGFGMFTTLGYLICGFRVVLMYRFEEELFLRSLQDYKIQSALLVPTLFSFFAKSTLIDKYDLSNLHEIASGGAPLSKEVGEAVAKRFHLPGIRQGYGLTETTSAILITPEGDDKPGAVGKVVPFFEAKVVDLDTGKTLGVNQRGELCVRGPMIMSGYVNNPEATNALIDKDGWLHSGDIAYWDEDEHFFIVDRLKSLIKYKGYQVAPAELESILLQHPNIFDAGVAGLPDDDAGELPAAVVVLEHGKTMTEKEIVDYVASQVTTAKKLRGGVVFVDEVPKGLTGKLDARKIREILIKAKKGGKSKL
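FLuc 10nM, D-luciferin 10uM, ATP 10uM, Mg acetate 10mM, Tris acetate pH 7.5, Tween/BSA; cpd qHTS; enzyme added last; CCD luminescence.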
FLuc SDR no ATP = firefly luciferase binding stabilization, ATP absent. shares compounds with FLuc inh-1. Purified FLuc-C-HiBiT, Nano-Glo HiBiT luminescence, no ATP. 1,300 tested, 7.8% active. Potency, µM (top dose mostly 32.7 µM), for inactives: top-dose activation (signal gain), usual class: activators; also: nearly all actives have a fitted effect of over 55% in size
FLuc SDR ATP = firefly luciferase binding stabilization, ATP added; shares compounds with FLuc inh-1; purified FLuc-C-HiBiT + ATP, HiBiT complementation luminescence; Potency, µM (doses to about 32.7 µM), for the others: top-dose activation (gain of signal), most hits filed as activators; 1,300 tested, 8.7% active;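 also: signal reports ligand binding via conformational change of the enzyme rather than luciferase catalysis; % of control where 0% means no effect; nearly all actives have a fitted effect of over 55% in size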
FLuc inh-2 = blocks firefly luciferase enzymatic activity. purified FLuc-C-HiBiT enzyme, luciferin luminescence. Potency, µM (titrated, usually from 32.7 µM), for the others: at the top dose activity change, negative = inhibition, usual class: inhibitors. shares compounds with FLuc inh-1. 1,300 tested, 42% active. AID 1963320; also: % is scaled to controls: 0 for no effect and ±100 for the full control effect; nearly all actives have a fitted effect of over 70% in size
* = called active by the depositor; [ ] = another dose, or the depositor's remark. Shown are actives, neighbours in structure and some others; about 10% of the full set was active somewhere. Unless noted, calls follow the shape of the dose curve; as a rule, active = well fitted curve in the direction sought with a large enough effect; inconclusive = small, poorly fitted or top-dose-only effect, or another doubt; inactive = no such curve, though single readings can be large; an effect the other way counts as inactive or inconclusive. Potency is read from the fitted curve at half-maximal effect.

What do the screens show for `Cc1ccc(-c2ccccc2CN2CCN(C(=O)c3ccccc3F)CC2)cc1Cl`?
3T3 cytotox: inconclusive; GPT2 inhibitor: inactive; HEK cytotox: inconclusive

Results for O=C(N1c2ccccc2CC1c1noc(C2CCOCC2)n1)C1(c2ccccc2)CC1 (stereo not drawn) ?
3T3 cytotox: -23.5%; NPR1 antag: -20.8%; GPT2 inhibitor: 3.1%; HEK cytotox: inconclusive; FLuc inh-1: 8.91µM*; FLuc SDR no ATP: 19.3%; FLuc SDR ATP: 14.5%; FLuc inh-2: inconclusive

Results for CCCNC(=O)N1CCOC[C@H](Oc2ccccc2)C1 ?
3T3 cytotox: inactive; NPR1 antag: 5.2%[70.6 µM]; GPT2 inhibitor: inactive; HEK cytotox: inactive; FLuc inh-1: inactive

Results for Cc1ccc(-c2cc3c(=O)n(CCNC(=O)c4nn(C)c5ccccc45)ccn3n2)c(C)c1 ?
3T3 cytotox: inconclusive; NPR1 antag: -24.3%; GPT2 inhibitor: -0.7%; HEK cytotox: inconclusive; FLuc inh-1: 1.41µM*; FLuc SDR no ATP: inconclusive; FLuc SDR ATP: inconclusive; FLuc inh-2: 1.57µM*

How did Cc1ccc(-c2nc(C)c(CCNC(=O)c3cccs3)s2)cc1 do in these assays?
FLuc SDR no ATP: 12.1%; FLuc SDR ATP: 9.4%; FLuc inh-2: inconclusive

How did NC1(C(=O)N2CCCC(CCc3ccccc3F)C2)CCC1 (stereo not drawn) do in these assays?
3T3 cytotox: -25.7%; NPR1 antag: 1.6%; GPT2 inhibitor: -14.9%; HEK cytotox: inconclusive; FLuc inh-1: inactive

How did Clc1ccc(-c2cnc3n2C[C@H](CNCc2cccnc2)OC3)cc1 do in these assays?
3T3 cytotox: inconclusive; NPR1 antag: -12.1%[70.6 µM]; GPT2 inhibitor: inactive; HEK cytotox: inconclusive; FLuc inh-1: inactive

What do the screens show for `COc1ccccc1C(=O)Nc1ccc(-c2nc3ccccc3s2)c(C)c1`?
FLuc SDR no ATP: 23.0%; FLuc SDR ATP: 14.4%; FLuc inh-2: inconclusive

How did Cc1cc2c(c(-c3nc4ccccc4s3)c1)OC(CNC(=O)CCc1cccnc1)C2 (stereo not drawn) do in these assays?
FLuc SDR no ATP: 14.4%; FLuc SDR ATP: 8.9%; FLuc inh-2: inconclusive

Results for CC(=O)N1CCCC1C(=O)N1CCCC1c1nc2ccncc2[nH]1 (stereo not drawn) ?
3T3 cytotox: -13.9%[138 µM]; GPT2 inhibitor: -5.1%[88.5 µM]; HEK cytotox: -5.1%[172 µM]

Results for Cc1cc(-c2cccc(COc3ccc4c(cnn4CC[S+](C)(=O)[O-])c3)c2)ccn1 ?
3T3 cytotox: 25.1µM*; NPR1 antag: 10µM*; GPT2 inhibitor: -3.8%[88.5 µM]; HEK cytotox: 25.1µM*; FLuc inh-1: 12.6µM*; FLuc SDR no ATP: 20.2%[49.3 µM]; FLuc SDR ATP: 12.1%[49.3 µM]; FLuc inh-2: inconclusive

Results for Cc1ccc(-c2nc(C(=O)N3CCN(c4ccccc4)CC3)no2)cc1 ?
3T3 cytotox: inconclusive; NPR1 antag: -1.6%; GPT2 inhibitor: inactive; HEK cytotox: inconclusive; FLuc inh-1: 12.6µM*; FLuc SDR no ATP: 26.3%; FLuc SDR ATP: 13.0%; FLuc inh-2: inconclusive

Results for Cc1ccccc1CCNC(=O)c1ccc2c(c1)nc1n2CCCCC1 ?
FLuc SDR no ATP: 2.79µM*; FLuc SDR ATP: inconclusive; FLuc inh-2: 0.881µM*

Results for CCOC(=O)CNC(=O)NCC1CCC(=O)N(Cc2ccccc2)CC1 (stereo not drawn) ?
3T3 cytotox: -5.2%; GPT2 inhibitor: inactive; HEK cytotox: inactive

What do the screens show for `Oc1ccc(-c2nc(C3CC3)nc3c2CN(Cc2cccc4ccccc24)CC3)cc1`?
3T3 cytotox: inconclusive; GPT2 inhibitor: -14.0%; HEK cytotox: inconclusive

What do the screens show for `CCCS(=O)(=O)N1CCC(F)(c2nc(CCOC)no2)CC1`?
3T3 cytotox: -26.1%; GPT2 inhibitor: inconclusive; HEK cytotox: -3.1%

Results for COc1ccc(S(=O)(=O)N2CCC(OCc3noc(C4CCCO4)n3)CC2)cc1 (stereo not drawn) ?
3T3 cytotox: -24.3%; GPT2 inhibitor: 2.7%; HEK cytotox: -12.0%

What do the screens show for `CCc1cccc(NC(=O)C2CCN(C(=O)c3ncn4c3COC(c3ccccc3)C4)CC2)c1` (stereo not drawn)?
3T3 cytotox: -2.8%; NPR1 antag: inconclusive; GPT2 inhibitor: inactive; HEK cytotox: -14.1%; FLuc inh-1: 3.55µM*; FLuc SDR no ATP: 12.9%; FLuc SDR ATP: 1.24µM*; FLuc inh-2: 1.76µM*

Results for Cc1ccc(-c2cc(C(=O)N3CCN(Cc4ccccc4)CC3)c3cnn(C)c3n2)c(C)c1 ?
3T3 cytotox: inconclusive; GPT2 inhibitor: 1.8%; HEK cytotox: inconclusive

How did O=C(Nc1cccnc1)c1nc2c(o1)CCN(Cc1nccs1)CC2 do in these assays?
FLuc SDR no ATP: 24.5%[49.3 µM]; FLuc SDR ATP: 16.8%[49.3 µM]; FLuc inh-2: inconclusive

What do the screens show for `Cc1nn2c(c1-c1ccccc1Oc1ccccc1)N(Cc1ccc(OCC(=O)O)cc1)CCC2`?
3T3 cytotox: inconclusive; NPR1 antag: -3.7%; GPT2 inhibitor: -11.8%; HEK cytotox: inactive; FLuc inh-1: inactive

Results for COc1ccc(-c2cc(N3CCCC(NC(=O)c4cccc(Br)c4)C3)n[nH]2)cc1 (stereo not drawn) ?
3T3 cytotox: inconclusive; NPR1 antag: -29.4%; GPT2 inhibitor: -11.2%; HEK cytotox: inconclusive; FLuc inh-1: inconclusive

What do the screens show for `Cc1ccc(C(=O)N2CCN(Cc3ccc(=O)n(C)c3)CC2)cc1F`?
3T3 cytotox: -20.5%; NPR1 antag: 0.4%; GPT2 inhibitor: inactive; HEK cytotox: -4.7%; FLuc inh-1: inactive

Results for CC(=O)c1ccc(NC(=O)O[C@@H]2CO[C@H]3[C@@H]2OC[C@@H]3NC(=O)C2CC2)cc1 ?
3T3 cytotox: -3.5%[174 µM]; NPR1 antag: 6.0%[70.6 µM]; GPT2 inhibitor: -3.2%[88.5 µM]; HEK cytotox: -5.9%[172 µM]; FLuc inh-1: inactive
